Records with an inconclusive call do not appear. Calls of active or inactive are those of the source. Calls come from the whole dose curve; as a rule, active = well fitted curve in the direction sought with a large enough effect; inconclusive = small, poorly fitted or top-dose-only effect, or another doubt; inactive = no such curve, though single readings can be large or run the other way.
Experiment: qHTS for Inhibitors of Bloom's syndrome helicase (BLM): Thiazole Orange DNA Binding Counterscreen for SAR.
Text: Human RecQ DNA helicases participate in maintenance of genome stability and DNA repair. While other types of helicases have been explored as targets for drug development, members of the RecQ family have remained less well characterized. Mutations of the Bloom helicase gene have been associated with the rare human genetic disease called Bloom syndrome. […] Moreover, identified inhibitors can be used in cells and animal models to examine the consequences of inhibition on the survival of cancer cells where it has been shown that BLM plays an important role.
A fluorescence-based, biochemical assay in 1536 well format was developed to evaluate inhibition of BLM DNA unwinding activity. This assay was used to screen the MLPCN library. The resulting compounds were subjected to orthogonal and secondary biochemical assays to triage the initial hits, to classify compounds based on mode of action and to derive structure activity relationships (SARs) of candidate effectors. The Thiazole Orange (ThO) DNA binding (TO-binding) is used to eliminate inhibitors that operate via nonspecific DNA binding. […]
Compounds were added to a 4 uL mixture of 50 nM DNA and 100 nM ThO via pintool transfer. The fluorescence signal (excitation 480 nm, emission 530 nm) was measured after 15 min incubation at room temperature using the ViewLux CCD imager.

| Structure (SMILES) | outcome |
| --- | --- |
| N#Cc1ccc(NC(=O)Nc2nnc(-c3ccncc3)s2)cc1C(F)(F)F | inactive |
| N#Cc1ccc(NC(=O)Nc2nnc(-c3ccncc3)s2)cc1Cl | inactive |

— PubChem BioAssay AID720550 (National Center for Advancing Translational Sciences (NCATS), 2013)
